In ChEMBL document CHEMBL4513216, “Probing the Open Global Health Chemical Diversity Library for Multistage-Active Starting Points for Next-Generation Antimalarials” (ACS Infect Dis, 2020):
Among all 65,000 compounds or so, about 2,100 (3.2%) showed an effect of 50% or more. The median lay at about -52%. What follows is part of a selection rich in strong results, with near analogues and random picks from the rest.

Each molecule was assayed on Plasmodium falciparum (assay: Screen against P. falciparum Asexual Blood Stage (ABS), at 5uM). Settings: tested at 5 uM.
Assay type: functional, Dd2

SMILES	INHIBITION [%]
c1ccc(OCCNC2CCN(c3ncccn3)CC2)cc1	-15.2
Cc1nn(-c2ccccc2)c(C)c1-c1ccnc(N2CCCNCC2)n1	66.9
CCCc1cncnc1N1CCC2(CCC(=O)N(C3CCCC3)C2)CC1	29.3
Cc1cccc(CNC2CCCc3c2cnn3Cc2ccccc2)c1 (centres undefined)	65.9
CN(C)CCN1CCCC12CCN(C(=O)c1ccoc1)CC2	-39
CCCc1noc(CN2CCOCC2C)n1 (centres undefined)	-47.4
CCCC(NC(=O)c1cc(C)c(F)cc1F)c1nnn[nH]1 (centres undefined)	-94.1
CCn1cc2c(n1)CN(Cc1nccs1)CC2COCC1CC1 (centres undefined)	-9.1
CCOc1ccc(OCC)c(NCc2cc(C)on2)c1	-105
Cn1cc(NC(=O)N2CCC2c2ccccc2)ccc1=O (centres undefined)	54.8
COC(=O)CN(C(=O)c1cc(C)c(F)cc1F)c1cccc(C)n1	-97.6
c1cc(-c2c[nH]nc2C2CCCCC2)nc(N2CCCCCC2)n1	1.32
COc1ccccc1C1(C(=O)NCCN2CCCCC2)CCOCC1	-35.3
CCn1cc(CN2CCC(c3[nH]ncc3S(C)(=O)=O)C2)cn1 (centres undefined)	-44
O=C(NC1CCNCC1)C1(N2CCCCC2)Cc2ccccc2C1	62.9
Cc1nnc2n1CCN(C(=O)C(C)Oc1ccc(C#N)cc1)C2 (centres undefined)	-140
Cc1nc(CN(C)c2nccc(N(C)C)n2)cs1	27.2
CN(Cc1ccco1)[C@@H]1CN(Cc2ccccn2)C[C@@H]2CCCO[C@@H]21	31.5
CC(=O)N1CC[C@@]2(O)CCCC[C@H]2[C@@H]1c1ccc2c(c1)OCO2	-87.3
CC(NCc1cccc(Cl)c1)c1ccc(OCC(=O)NC2CC2)cc1 (centres undefined)	51.7
COc1cccc(CC2CCCN2CCCO)c1 (centres undefined)	-8.85
Cc1nn(C)cc1CN(C)C(=O)c1ccncc1	-130

SMILES	INHIBITION [%]
Nc1cc(N2CCC(c3cc(Cc4ccccc4)n[nH]3)CC2)ccn1	11.1
Nc1nc(NCCO)cc(N2CCc3c([nH]c4ccccc34)C2)n1	61.3
COc1ccnc(N2CCC(OCCN3CCCCC3)C2)n1 (centres undefined)	51.2
CN(C)Cc1nnc(C2CCCN(c3nccc4ccccc34)C2)n1C (centres undefined)	-10.1
Cc1noc(C)c1CCC(=O)N1CCCN(Cc2cccs2)CC1	-63
Cc1cc(N(C)CCCn2cccn2)nc(N)n1	26.7
COc1ccc(CN2CCCN(C(=O)C(C)n3ccnc3)CC2)cc1 (centres undefined)	63.1
COCCN1CCOCC12CCN(C(=O)c1c[nH]c3ccccc13)CC2	-122
Cc1ccc(OCC(O)CN2CCC(Cn3cc(C)cn3)CC2)cc1 (centres undefined)	-93.6
CC(=O)N1CCCC(c2ccc(Cc3ccccc3)cn2)C1 (centres undefined)	60.4
COCCN(Cc1ccccn1)Cc1sccc1C	-158
Cc1ccc(C(C(=O)NCCN2CCC(CO)CC2)N(C)C)cc1 (centres undefined)	-9.75
COCC1Cn2nnc(-c3cnn(C)c3)c2CN1Cc1ccc(C)s1 (centres undefined)	-9.62
Cc1cc(C(N)=O)nc(C2(C)CCCN2Cc2cnn(C)c2C)n1 (centres undefined)	-80.5
N#Cc1cccc(CN2C(=O)C3(CCNCC3)Nc3ccccc32)c1	67.9
O=c1[nH]c2nc(N3CCSCC3)ncc2c(=O)n1-c1ccc(F)cc1	-26.3
CCC(C)c1noc(C2CCN(C(=O)c3ccccn3)CC2)n1 (centres undefined)	-122
O=C(c1ccncc1)N1CCOC2(CCCN(c3nncs3)C2)C1 (centres undefined)	-74.2
CCOC(=O)C1CCN(C(=O)CN2CCCC2c2cc(C)no2)CC1 (centres undefined)	-126
COc1c(C)cnc(CN2CCC(N(C)C(=O)C(C)OC)CC2)c1C (centres undefined)	-7.99
Clc1cccc(C(CNCc2ccccn2)N2CCOCC2)c1 (centres undefined)	53.1
N#CCCN(C(=O)CN1CCCC1c1ccsc1)c1ccccc1F (centres undefined)	69.7

SMILES	INHIBITION [%]
COCCN1CCC2(CC1)COc1ccccc1S(=O)(=O)N(C)C2	-7.6
O=S(=O)(c1ccccc1)N1CCC2(CCCN2CC2CCCC2)C1 (centres undefined)	48
CNS(=O)(=O)c1cc(C)c2[nH]c(=O)cc(C)c2c1	-73.5
CCn1ccnc1CN1CCCN(C(=O)c2ccnc(C)n2)CC1	-61.7
CCC(Nc1nc(CCN)nc2ccccc12)c1cccs1 (centres undefined)	63.5
Cc1nc(CN2CCCC(N(C)Cc3nccn3C)C2)no1 (centres undefined)	-29.4
COc1cc(C(C)NCc2scnc2C)ccc1SC(F)F (centres undefined)	19.3
O=C(NC1CC1)N1CCOCC2(C1)CN(c1ccccc1)C(=O)CO2 (centres undefined)	-77.9
O=C(NCCNC1CCCCC1)c1cccs1	-44.7
CC(C)N1CCC(CNCc2c[nH]nc2C(C)(C)C)C1 (centres undefined)	-90.2
COCC1CN(S(=O)(=O)C2CC2)Cc2ncn(CC3CC3)c21 (centres undefined)	-17.1
Cc1cc2c(cc1Cl)C=CC1(CCN(C(=O)N3CCOCC3)CC1)O2	-24
O=C(NCCCSc1ccc(F)cc1)C1CCc2cn[nH]c2C1 (centres undefined)	-54.6
c1cc(-c2nc(C3CCN(Cc4ccsc4)CC3)no2)ccn1	-4.11
COc1cc(NC2CCS(=O)(=O)CC2)ncn1	-119
CCS(=O)(=O)N1CCCN(CCCOC)CC1	-97.9
CC(C)Nc1ncc(-c2csc(NC(=O)C[C@H]3COCCN3)n2)cn1	-130
CC(=O)N1CCC[C@@H](NCc2c[nH]c3ccccc23)[C@@H]1c1ccc(C)s1	14.4
CC1(C)CC(N(Cc2ccncc2)Cc2cccnc2)CC(C)(C)N1	25.7
CC(O)CCN(C)S(=O)(=O)Cc1ccc(Br)cc1 (centres undefined)	-23.8
CCOCCN1CCN(Cc2cccc(C(=O)N(C)C)c2)CC1	-117
Cc1ccc(-c2cc(CNc3ncnc4c3CCNCC4)no2)cc1	63.5

SMILES	INHIBITION [%]
COCCNC(=O)Nc1ccc(-n2cncn2)c(F)c1	-29
CCN1CCN(C(=O)CCc2c(C)noc2Cl)CC1	1.06
O=C([C@@H]1C[C@@H]2CCN(CCc3ccccc3)C[C@H]2O1)N1CCCC1	-35
O=C(CCN1C(=O)CCC1=O)Nc1ccc(OCC(F)(F)F)nc1	-54.8
CC(C)C(=O)N1CCC2(CN(CC3CCCC3)C2)C1	-67.5
Cc1nccn1-c1ccc(N2CCC(N[C@H](C)C(C)C)CC2)cc1	-49.6
CC(CNC1CCN(c2ccccn2)CC1)Oc1ccc(F)cc1 (centres undefined)	49.1
CC(C)(C)c1nccc(N2CCC(OCCN3CCCCC3)C2)n1 (centres undefined)	62.5
Cc1nn(C)c(N2CCOCC2)c1CNCc1cscn1	56.6
CCOCCOC(C)C(=O)NCc1cn2cc(Cl)ccc2n1 (centres undefined)	-73.4
CN(Cc1ccco1)C[C@H]1OC[C@@H]2CCN(Cc3cccnc3)C[C@@H]21	-38.5
O=C(c1cccnc1SC/C=C/c1ccccc1)N1CC[C@H](O)C1	-66.8
CC(C(=O)NCc1ccco1)N1CCN(Cc2nccn2C)CC1 (centres undefined)	-35.6
Cc1cc(C(=O)NCc2ccnc(N3CCN(C)CC3)c2)sc1C	-5.05
OCCC1CN(c2nc(-c3cccnc3)nc3c2CCNCC3)CCO1 (centres undefined)	-121
O=C(N1CCCC1)N1CCC[C@]2(C[C@@H](Oc3ncccc3F)CO2)C1	-39
CC(C)NC(=O)C1(CC2CC(c3ccc(F)cc3)=NO2)CCNCC1 (centres undefined)	-90.4
Cc1ccc(S(=O)(=O)c2ncccc2CN2CCN(CCO)CC2)cc1	-44.3
Cc1cccc2cc(CO)c(N3Cc4cnc(C(C)(C)C)nc4C3)nc12	66.5
Cc1csc(N2CCCN(C(=O)C3(C#N)CCCCC3)CC2)n1	-43.4
CN(C)CCN(Cc1ccc(C(F)(F)F)cc1)C(=O)c1cc[nH]n1	35.8
CC(C)(C)CC(=O)NCCn1nc(C2CCNC2)c2cccnc21 (centres undefined)	-134

SMILES	INHIBITION [%]
COc1cc(C(=O)N2CC3(CCNCC3)c3cc(Cl)ccc32)ccn1	65.4
COc1cc(OC)cc(C(=O)Nc2ncnc3c2CCC3)c1	-80.8
Cc1ccc(N2CC[C@@H]3[C@@H]2CCN3C(=O)Cc2ccsc2)nn1	-93.9
CC1CN(Cc2cccnc2)CCN1c1ccc2nncn2n1 (centres undefined)	10.1
COc1cc(CNCc2ccnc(N3CCCCC3)c2)cc(OC)c1	61.4
COc1ccc(CN2CCc3ncnc(OC(C)C)c3CC2)cc1	63.6
O=C(Nc1cnn(COc2ccc(F)cc2Cl)c1)C1CC1	67.2
CN(Cc1ccccc1)c1ncccc1CNC1CCCC1	65.6
COc1ccc(CN2CCOC(CCc3ccnc(N)c3)C2)cc1 (centres undefined)	38.1
Nc1cc(-c2cc(O)cc(C(=O)O)c2)c2cc[nH]c2n1	-9.72
COc1cc(F)c(S(=O)(=O)N2CCN(C)Cc3ccccc32)cc1OC	13.8
O=C1CCC2(CCCN(C(=O)c3cccnc3)CC2)N1 (centres undefined)	-40.9
CN(C)CCn1ccnc1C1CCCN(c2nccc3ccccc23)C1 (centres undefined)	57.4
COCCN1CCC2(CC1)CCN(Cc1ccccn1)CC2	52.2
Cc1nn(C)c(Cl)c1C1CCCN1CC(=O)NC1CCCC1 (centres undefined)	13
CC(C)NC(=O)CCNC(=O)CCc1cc(Cl)cs1	-9.13
Cc1ncccc1NC(=O)c1nc2c(n1C)CCN(C(=O)C1CC1)C2	-117
COc1ccc(OCCc2sc(C3(O)CCCNCC3)nc2C)cc1 (centres undefined)	5.84
Cc1ccc(CN(Cc2ncc[nH]2)C2CC(C)(C)NC(C)(C)C2)o1	-15.9
COc1ccc(CN2C[C@H]3CC[C@@H](C2)N(Cc2snnc2C)C3)cc1	-6.34
COCCNC(=O)c1ccc2ccc(N(C)CC3CC3)n2c1	60.1
